Bcl-xL primary: inhibitors of human Bcl-xL; Q07817; GST-Bcl-xL / FITC-Bim BH3 peptide fluorescence polarization; inhibition, % at 10.9 µM; 0.7% of 320,000 active;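 active = inhibition above the mean of all tested compounds plus 3 SD, cutoff set per campaign, cut at about 30% in these data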;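 also: 0% = DMSO wells and 100% = unlabeled Bim-BH3 peptide competitor; inhibitors lower millipolarization by displacing the labeled peptide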
MCL1-BIM inh: MCL1-BIM-BH3 interaction inhibition (human); GST-MCL1 / FITC-Bim-BH3 fluorescence polarization; inhibition, % at 10.9 µM; 0.68% of 320,000 active;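 active = inhibition above the mean inhibition of all tested compounds plus 3 SD, set per campaign, cut at about 40% in these data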;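 also: 0% = DMSO wells and 100% = unlabeled Bim-BH3 peptide control; higher means more loss of mP so more displacement of Bim peptide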
GLD-1 RNA inh: GLD-1-TGE RNA interaction inhibition (C. elegans); Q17339; purified GLD-1 + fluorescein TGE RNA, fluorescence polarization; inhibition, % at 5.96 µM; 0.44% of 320,000 active; AID 2280;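 active = percent inhibition above a per-plate cutoff, the plate mean of test compounds plus 3 SD, cut at about 30% in these data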;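 also: 0% = DMSO wells with GLD-1 and probe and 100% = wells lacking GLD-1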
Target sequence (Q17339 whole entry, looked up): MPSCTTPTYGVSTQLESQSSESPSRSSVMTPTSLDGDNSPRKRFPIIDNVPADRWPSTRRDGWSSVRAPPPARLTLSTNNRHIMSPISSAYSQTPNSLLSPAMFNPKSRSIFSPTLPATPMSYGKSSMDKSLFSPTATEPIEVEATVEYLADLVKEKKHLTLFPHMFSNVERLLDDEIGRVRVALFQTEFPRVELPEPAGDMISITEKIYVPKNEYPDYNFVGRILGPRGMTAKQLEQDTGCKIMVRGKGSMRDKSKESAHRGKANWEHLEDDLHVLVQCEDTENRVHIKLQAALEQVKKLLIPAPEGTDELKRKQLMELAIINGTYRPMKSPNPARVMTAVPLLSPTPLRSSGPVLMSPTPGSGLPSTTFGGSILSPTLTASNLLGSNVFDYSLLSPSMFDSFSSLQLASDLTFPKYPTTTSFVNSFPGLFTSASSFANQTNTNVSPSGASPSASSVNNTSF
MEX-5 binding: C. elegans MEX-5 TCR-2 RNA binding activity; Q9XUB2; MEX-5/FITC-TCR2 RNA binding, fluorescence polarization; hits give low values; activity score (negative = inhibition of binding), % at 10 µM; 0.38% of 300,000 active;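 active = inhibition past about -25% in most replicates, and total fluorescence under double the plate's negative control median, limit read from the data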;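 also: 0% = DMSO and -100% = 5 µM competing unlabeled TCR2 RNA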
eLon inh: inhibits E. coli Lon protease; AID 602123; 0.42% of 360,000 active; purified E. coli Lon protease, fluorescence polarization; P0A9M0; inhibition, % at 7.94 µM; in the data active = inhibition above about 13%, passing the limit was not always enough;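 also: 0% = enzyme with probe and DMSO and 100% = no enzyme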
E coli Lon conf: E. coli Lon inhibition confirmation | shares compounds with eLon inh | purified E. coli Lon, fluorescence polarization | inhibition, % at 7.94 µM | 31% of 1,400 active | AID 602230; in the data active = inhibition above about 16%;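 also: 0% = enzyme with probe and DMSO and 100% = no enzyme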
* marks the source's active call; other numbers are inactive results; u = inconclusive; x = not tested or not shown. Shown are actives, neighbours in structure and some others; about 1.4% of the full set was active somewhere.

SMILES	Bcl-xL primary	MCL1-BIM inh	GLD-1 RNA inh	MEX-5 binding	eLon inh	E coli Lon conf
CC(=O)OCc1nc2ccccc2s1	2.1	2.4	6.1	-0.8	-7.3	x
COc1ccc(CSc2n[nH]c(=O)[nH]c2=O)cc1	x	x	x	x	-4.3	x
CCOC(=O)c1c(N)sc2c1CCCC2	10.2	17.1	-0.2	-1.1	-9.9	x
CCCN(CC(=O)Nc1cc(C)on1)CC(=O)Nc1ccccc1C	-6.4	-0.3	5.1	x	60.3*	0.4
CCOC(=O)c1cc2c(ccn2C)n1CC(=O)N1CCC(Cc2ccccc2)CC1	7.8	1.7	27.1	1.8	20.3*	9.5
O=C(O)CC/C(=C\c1ccc2c(c1)OCO2)c1nc2ccccc2s1	12.7	8.9	28.3	-4.1	25.9*	-16.8
O=C(O)c1csc(-c2ccc(Cl)cc2)n1	5.2	1.9	1.5	-1.2	16.4*	-0.5
COc1cc2c(cc1OC)C1C(C(=O)Nc3ccccc3N3CCN(C)CC3)c3ccccc3C(=O)N1CC2 (configuration not stated)	1.2	-0.8	8.3	-1.5	-1.8	x
C=CS(=O)(=O)N(Cc1ccc(Cl)c(Cl)c1)C[C@@H](O)CO	x	x	x	x	-8.6	x
O=C(NNc1c2ccccc2nc2ccccc12)C12CC3CC(CC(C3)C1)C2	4.6	3.5	-5.4	0.2	11.2	x
CC(C)OC(=O)Cc1nc2sc(-c3ccccc3)cc2c(=O)[nH]1	-3.7	-6.8	-6.5	0.1	-7.8	x
CN(C(=O)C(C)(C)C)[C@H]1C[C@H]2c3[nH]c4ccccc4c3CCN2C(=O)[C@H]1CO	x	x	x	x	14.2*	-10.7
CC1(CCC(=O)N2CCCC(N3CCN(c4ccc(F)cc4)CC3)C2)CC1 (configuration not stated)	-1.5	3.3	2.2	1.0	13.2*	-6.9
CC1CC(=O)c2cnc(NCC3CCCO3)nc2C1 (configuration not stated)	14.4	18.4	15.1	-2.6	15.7*	-0.9
CCn1c(CCC(=O)N(C)CC(=O)Nc2cccc(F)c2)nc2cc(S(=O)(=O)N(C)C)ccc21	-19.1	-18.6	2.9	0.3	15.3*	5.1
S=c1[nH]nc(-c2ccc3ccccc3n2)n1-c1ccc2ncccc2c1	-12.7	4.5	-4.9	1.1	20.4*	9.2
CCCc1ccc2oc(C(=O)NCCc3nc(C(=O)OCC)cs3)c(C)c2c1	x	x	x	-2.7	-8.2	x
CC(C)(C(=O)c1ccccc1)/[N+]([O-])=C/c1ccc(Br)cc1	2.3	-3.8	-6.5	x	5.3	x
O=C(c1cc(-c2ccc(Cl)c(Cl)c2)on1)N1CCCCCC1	2.8	-1.8	1.8	-1.5	-4.3	x
Cn1c2ccccc2c(=O)c2ccc(NCc3ccc4c(c3)OCO4)cc21	x	x	x	x	17.2*	3.0
CC(C)(C)NC(=O)CC1C[C@H](C(=O)N2CCOCC2)[C@@]2(CCC3CCCC3)c3[nH]c4ccccc4c3CCN2C1=O (some centres not stated)	x	x	0.5	x	-5.2	x
c1coc(-c2cnc3ccccc3n2)c1	x	x	x	x	35.5*	6.0
Cc1cc[n+](-c2[nH]c(=O)sc2/C=N/N=C(\[O-])c2ccccc2)cc1C	x	x	x	u	67.8*	125.5*
CC(C)CC(c1nnnn1Cc1ccc(F)cc1)N1CCC(C(N)=O)CC1 (configuration not stated)	3.9	-0.3	5.8	0.8	-6.2	x
C#CCSc1nc2ccccc2n1C(=O)c1ccc(S(=O)(=O)N2CCCCC2)cc1	4.7	7.8	6.8	x	-0.3	x
SMILES	Bcl-xL primary	MCL1-BIM inh	GLD-1 RNA inh	MEX-5 binding	eLon inh	E coli Lon conf
O=C(NCCCN1CCCC1)Nc1ccccc1[N+](=O)[O-]	0.8	7.9	-3.0	-1.2	16.4*	9.1
CN(C)c1ccc(C(CNC(=O)Cc2cccc3ccccc23)N(C)C)cc1 (configuration not stated)	4.7	3.7	2.5	1.5	-11.1	x
CCN(CC)C(=O)C1=C(C)N(Cc2ccccc2)C(=O)C(CC(=O)NCCN2CCOCC2)C1 (configuration not stated)	x	x	x	x	-9.0	x
O=C1Cc2cc(S(=O)(=O)N3CCN(c4cccc(Cl)c4)CC3)ccc2N1	-22.0	-24.8	-5.5	2.7	52.3*	-6.1
Cc1ccc(S(=O)(=O)N[C@@H](Cc2ccccc2)C(=O)N2CCC[C@@H]2C(=O)O)cc1	6.2	6.9	-2.5	0.4	16.7*	5.7
COc1ccc([N+](=O)[O-])cc1NC(=O)C(C)c1ccccc1 (configuration not stated)	1.1	8.8	1.8	-1.6	21.8*	-0.7
O=C(Cc1cccs1)NCCn1ccc2ccccc21	-4.7	2.2	-5.9	2.6	18.7*	-4.6

Bioassay records deposited in PubChem by several laboratories.
